Screening data as filed in PubChem BioAssay.
C diff growth = blocks growth of Clostridium difficile | Clostridium difficile clinical isolate growth, OD600, 24 h; stronger effect = lower value | growth activity, negative = inhibition, % at 16 µg/mL (by protocol) | 0.25% of 86,000 active | AID 1259249;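 active = mean growth activity at or below -80% and every replicate also at or below -80%; inconclusive = mean at or below -80% but some replicate above -80%; inactive = mean growth activity above -80%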;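 also: 0% = DMSO wells and -100% = levofloxacin 16 µg/mL wells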
T cruzi growth = inhibitors of T. cruzi proliferation | T. cruzi beta-gal in NIH3T3, GalScreen luminescence, 90 h | inhibition, % at 8.34 µM | 5.9% of 77,000 active;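 active = mean inhibition above about 93%, with at least 55% of replicates each passing it, limit read from the data, passing the limit was not always enough; inconclusive = only one of those two conditions holds; inactive = neither condition holds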
Pf Dd2 inh = P. falciparum Dd2 growth inhibition; activity change, % at 10 µM; 2.3% of 94,000 active; SYBR Green, 72 h; stronger effect = lower value; in the data active = activity change below about -80%; inconclusive = no clear call, values can overlap the other calls
Starred values were filed as active, the others as inactive; ! = not active in a repeat. Compounds with a hit are over-represented: about 6.7% of the library has one in this group of screens.

Results for O=C(C[C@H]1CC[C@H]2[C@@H](COC[C@@H](O)CN2Cc2cccc(Cl)c2)O1)N1CCCCC1 ?
C diff growth: 8; T cruzi growth: -23; Pf Dd2 inh: 14

How did COc1ccc(NC(=O)Nc2ccc3c(c2)C(=O)N([C@@H](C)CO)C[C@H](C)[C@@H](CN(C)Cc2ccccc2)OCCCC[C@@H](C)O3)cc1 do in these assays?
C diff growth: 9; T cruzi growth: 69; Pf Dd2 inh: -75

Results for CNC[C@@H]1OCCCC[C@H](C)Oc2ccc(NS(=O)(=O)c3ccc(OC)cc3)cc2C(=O)N([C@H](C)CO)C[C@@H]1C ?
C diff growth: -3; T cruzi growth: 14; Pf Dd2 inh: 10

Results for CO[C@@H]1CN(C)C(=O)c2ccc(NC(=O)C3CCOCC3)cc2OC[C@@H](C)N(C)C[C@@H]1C ?
C diff growth: -1; T cruzi growth: -18; Pf Dd2 inh: 21

What do the screens show for `COc1ccc2c3c([nH]c2c1)[C@H](CO)N(Cc1ccccc1Cl)CC31CN(C(C)=O)C1`?
C diff growth: -2; Pf Dd2 inh: -90*

What do the screens show for `N#C[C@H]1[C@H](c2ccc(C#CC3CCCCC3)cc2)[C@@H](CO)N1S(=O)(=O)c1ccccc1`?
C diff growth: -12; T cruzi growth: 92; Pf Dd2 inh: -79

Results for C[C@H]1CN([C@@H](C)CO)C(=O)Cc2cc(NC(=O)Nc3cccc4ccccc34)ccc2O[C@H]1CN(C)Cc1ccc2c(c1)OCO2 ?
C diff growth: 3; T cruzi growth: 16; Pf Dd2 inh: 8

How did O=C(C[C@H]1CC[C@@H]2[C@H](COC[C@H](O)CN2Cc2ccc(F)cc2)O1)NCCc1ccccc1 do in these assays?
T cruzi growth: -6; Pf Dd2 inh: -1

Results for O=C(C[C@H]1CC[C@H](NC(=O)CN2CCOCC2)[C@H](CO)O1)NCCc1ccncc1 ?
T cruzi growth: -21; Pf Dd2 inh: 15

Results for C[C@H](CO)N1C[C@H](C)[C@@H](CN(C)S(=O)(=O)c2cccs2)OCCCC[C@H](C)Oc2ccc(NS(=O)(=O)c3ccc(F)cc3)cc2C1=O ?
C diff growth: -16; T cruzi growth: 48

Results for O=C(C[C@H]1C=C[C@H](NC(=O)C2CC2)[C@@H](CO)O1)NCc1ccncc1 ?
C diff growth: -1; Pf Dd2 inh: 10

Results for C[C@@H]1CCCCO[C@H](CN(C)C(=O)Nc2ccc(C(F)(F)F)cc2)[C@@H](C)CN([C@H](C)CO)C(=O)c2cc(NC(=O)Cc3ccccc3)ccc2O1 ?
C diff growth: 1; T cruzi growth: 88; Pf Dd2 inh: -88*

What do the screens show for `C[C@@H]1CN([C@H](C)CO)C(=O)c2cccc(NC(=O)CCCCCC(=O)Nc3ccccc3N)c2O[C@H]1CN(C)Cc1ccncc1`?
C diff growth: -3; Pf Dd2 inh: -19

How did C[C@H]1CN([C@@H](C)CO)C(=O)c2cccc(NC(=O)c3ccncc3)c2O[C@H]1CN(C)Cc1ccc(C(=O)Nc2ccccc2N)cc1 do in these assays?
C diff growth: 4; Pf Dd2 inh: -46

Results for COc1cccc(NC(=O)N(C)C[C@@H]2OCc3ccccc3-c3ccccc3C(=O)N([C@@H](C)CO)C[C@@H]2C)c1 ?
C diff growth: -3; T cruzi growth: -1; Pf Dd2 inh: -7

Results for C[C@@H]1CN([C@H](C)CO)C(=O)c2cccc(NC(=O)Nc3cccc4ccccc34)c2O[C@@H]1CN(C)C ?
C diff growth: 11; Pf Dd2 inh: -52

How did CCC(=O)N(C)C[C@@H]1Oc2ncc(-c3ccc(C)cc3)cc2C(=O)N([C@@H](C)CO)C[C@H]1C do in these assays?
C diff growth: -2; T cruzi growth: 69; Pf Dd2 inh: 16

How did N#C[C@@H]1[C@H](c2ccccc2C2=CCCCC2)[C@@H](CO)N1C(=O)c1cccc(F)c1 do in these assays?
C diff growth: -10; Pf Dd2 inh: -94*

How did C[C@H]1CN([C@@H](C)CO)S(=O)(=O)c2ccc(Br)cc2O[C@@H]1CN(C)S(=O)(=O)c1ccccc1 do in these assays?
C diff growth: 7; Pf Dd2 inh: 27

What do the screens show for `O=C(Nc1ccc(F)cc1)N1CCCCN2[C@@H](CO)[C@@H](c3ccc(-c4cccc(F)c4)cc3)[C@@H]2C1`?
C diff growth: -99*; T cruzi growth: 51; Pf Dd2 inh: -53

What do the screens show for `N#C[C@@H]1[C@H](c2ccccc2/C=C/c2ccccc2)[C@H](CO)N1S(=O)(=O)c1ccc(F)cc1`?
C diff growth: 91; Pf Dd2 inh: -91*

How did O=C(C[C@@H]1CC[C@@H]2[C@H](COC[C@@H](O)CN2C(=O)Nc2ccc(Cl)c(Cl)c2)O1)NC1CCC1 do in these assays?
C diff growth: -98*; T cruzi growth: -86
